# Experimental data as given in PubChem BioAssay (NCI).
# Compounds without any hit were thinned out: in the full panel of roughly 83,000, 20% have a hit.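 48-hour exposure, single concentration, 96-well plates; percent growth endpoint where 0 means no net growth. Active: below 10.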 Unmarked numbers belong to inactive results. Calls of active or inactive are those of the source.
# Assays:
# Assay in all cases: NCI-60 one-dose screen, 48 h (100 = growth as untreated, 0 = no growth, -100 = all killed)
# Details in all cases: 10 µM unless noted
# NCI-H23 lung = system: NCI-H23 lung
# NCI-H226 lung = system: NCI-H226 lung
# NCI-H322M lung = system: NCI-H322M lung
# HOP-62 NSCLC = system: HOP-62 NSCLC
# NCI-H460 lung = system: NCI-H460 lung
# HOP-92 NSCLC = system: HOP-92 NSCLC
# NCI-H522 lung = system: NCI-H522 lung
# A549/ATCC NSCLC = system: A549/ATCC NSCLC
# 786-0 renal = system: 786-0 renal
# COLO 205 colon = system: COLO 205 colon
# DU-145 prostate = system: DU-145 prostate
# K-562 leukemia = system: K-562 leukemia
# MALME-3M melanoma = system: MALME-3M melanoma
# MDA-MB-231 breast = system: MDA-MB-231 breast
# RXF 393 renal = system: RXF 393 renal
# SF-268 CNS = system: SF-268 CNS
# SF-295 CNS = system: SF-295 CNS
# SF-539 CNS = system: SF-539 CNS
# UACC-257 melanoma = system: UACC-257 melanoma
# M14 melanoma = system: M14 melanoma
SMILES,growth (NCI-H23 lung),growth (NCI-H226 lung),growth (NCI-H322M lung),growth (HOP-62 NSCLC),growth (NCI-H460 lung),growth (HOP-92 NSCLC),growth (NCI-H522 lung),growth (A549/ATCC NSCLC),growth (786-0 renal),growth (COLO 205 colon),growth (DU-145 prostate),growth (K-562 leukemia),growth (MALME-3M melanoma),growth (MDA-MB-231 breast),growth (RXF 393 renal),growth (SF-268 CNS),growth (SF-295 CNS),growth (SF-539 CNS),growth (UACC-257 melanoma),growth (M14 melanoma)
COC(=O)c1nc(-c2ccccc2)oc1S(=O)(=O)N1CCCC(C)C1 (stereo not given),87.8%,90.6%,90.2%,107%,102%,72.7%,28.6%,96.8%,59.1%,67.7%,91.3%,17.7%,78.2%,76.8%,78.8%,85.8%,108%,85%,82.3%,39.3%
FC(F)(F)c1[nH]ncc1-c1nc2ccc3[nH]ncc3c2c2c1CCCC2,7.15% (active),10.1%,3.13% (active),1.07% (active),5.86% (active),31.2%,-16.9% (active),0.818% (active),-23.8% (active),-8.58% (active),6.89% (active),18.7%,8.51% (active),14.5%,-62.9% (active),8.87% (active),24.3%,-35.1% (active),17.6%,12.5%
C(=C(\C1=NCCN1)n1ccc2ccccc21)/c1ccccc1,97%,93.5%,97.7%,96.3%,101%,78.7%,89.7%,99.9%,98.3%,107%,103%,96.7%,93.4%,96.8%,89.9%,91.8%,99.3%,99.5%,93.3%,91.4%
OC1(c2ccccc2)c2ccccc2N(c2ccccc2)c2ccc(Cl)cc21 (stereo not given),-49.4% (active),-80.7% (active),-90.3% (active),-91.7% (active),-48.4% (active),-76.8% (active),-86.8% (active),-12.5% (active),-94.6% (active),-85.7% (active),-90.6% (active),-11.4% (active),-93.1% (active),-77% (active),-83% (active),-72.4% (active),-57.6% (active),-82.6% (active),-58.8% (active),-79.5% (active)
CN1CCOCCN(C)Cc2ccc3ccc(cc3c2)CN(C)CCOCCN(C)Cc2ccc3ccc(cc3c2)C1,90.2%,111%,99.6%,91.8%,59.5%,85.8%,110%,96.3%,75.8%,94.6%,57.8%,-10.3% (active),68.8%,70.8%,75.9%,84.9%,103%,79.3%,110%,99.4%
Cc1c2cnccc2c(C)c2c1c1cc(CO)ccc1n2C,-46.1% (active),-68.5% (active),-40.2% (active),-48.8% (active),-32.5% (active),-20% (active),-72.6% (active),-28.2% (active),-13.1% (active),-51.2% (active),-0.903% (active),1.71% (active),-87.6% (active),-52.1% (active),-84.7% (active),-28.8% (active),-26.6% (active),-68% (active),-52.7% (active),-90.9% (active)
COC(=O)/C=C1/SC(=Nc2ccc(F)cc2)N(CCc2c[nH]c3ccc(O)cc23)C1=O,62.2%,62.5%,92.1%,27.6%,25.3%,40.2%,23.6%,69.5%,40.6%,78.2%,37.2%,37.7%,58.9%,59.3%,32%,45.9%,61.5%,45.3%,39.4%,40.1%
